# Laboratory results from ChEMBL document CHEMBL3988442, “University of Dundee, Small-Polar-MMV Screening Library” (2021).
# Screen size: about 66,000 compounds; about 960 (1.5%) showed an effect of 50% or more. The sample as a whole holds a higher share of strong results than the screen did.
# Tested on: Trypanosoma brucei
# Assay: Trypanosoma brucei 72 hour study
# Assay type: functional, organism-based
# Parameters: scale not given: in the data most compounds retested in dose-response had high values
structure (smiles),measurement,setting,value
COc1ccc(CN2CCc3sccc3C2C)cc1CN1CCOCC1.Cl (configuration not stated),Percent Effect,"30.3 µM, […]",-20.22%
COc1cc(C(=O)Nc2nc(C)no2)cc(Cl)c1OC,Percent Effect,10 µM,-54.4%
O=C(O)C(F)(F)F.O=C(O)C(F)(F)F.c1cc(CN2CCO[C@H]3[C@H](OCCN4CCCC4)CC[C@@H]32)co1,Percent Effect,"30.3 µM, […]",-5.554%
Br.COc1ccc(OCCc2cc(C3CCN(CC(C)C)C3)n[nH]2)cc1 (configuration not stated),Percent Effect,"30.3 µM, […]",20.63%
Clc1ccc(OCCc2cc(C3CCN(c4ncccn4)C3)n[nH]2)cc1 (configuration not stated),Percent Effect,"30.3 µM, […]",28.73%
CCCN1CCC(c2cc(CCOc3ccc(C(F)(F)F)cc3)[nH]n2)C1 (configuration not stated),Percent Effect,"30.3 µM, […]",85.59%
Cl.Cl.Cn1cc(C(=O)NCc2cncc3c2CCN(CC2CC2)C3)cn1,Percent Effect,"30.3 µM, […]",-27.13%
CN(Cc1ccncc1)C(CO)c1cccc(F)c1 (configuration not stated),Percent Effect,"30 µM, 30.03 µM",-28.86%
O=C(Nc1ccc2c(c1)C(=O)NC2)c1ccc(S(=O)(=O)C(F)(F)F)cc1,Percent Effect,"30.3 µM, […]",11.83%
Cc1[nH]c2ccccc2c1-c1ccnc(N[C@@H](C)CO)n1,Percent Effect,"30.3 µM, […]",24.23%
Cc1[nH]c2ccccc2c1-c1ccnc(N[C@H](CO)CC(C)C)n1,Percent Effect,"30.3 µM, […]",57.39%
Cc1[nH]c2ccccc2c1-c1ccnc(N[C@@H](CO)C(C)C)n1,Percent Effect,"30.3 µM, […]",11.27%
CC(C)c1[nH]c2ncccc2c1CN1CCOCC1.Cl,Percent Effect,"30.3 µM, […]",-24.02%
CN(C)CCN1CCOCC2(C1)CN(Cc1ccsc1)CCO2.O=C(O)C(F)(F)F.O=C(O)C(F)(F)F.O=C(O)C(F)(F)F (configuration not stated),Percent Effect,"30 µM, 30.03 µM",38.01%
Cc1ccccc1N1CCN(c2cc(N(C)C)ncn2)C(C)C1 (configuration not stated),Percent Effect,"30 µM, 30.03 µM",6.135%
Cc1ccc(N2CCN(c3ccccc3C)CC2C)nn1 (configuration not stated),Percent Effect,"30 µM, 30.03 µM",-104.7%
Cc1ccccc1N1CCN(c2ccncn2)C(C)C1 (configuration not stated),Percent Effect,"30 µM, 30.03 µM",96.97%
Cc1noc(C)c1-c1cccc(C2CN(CC(=O)N(C)C)CCO2)n1.O=CO (configuration not stated),Percent Effect,"30.3 µM, […]",-10.64%
Cc1nc(CN2CCC3(CCN(Cc4nccn4C)CC3)C2=O)cs1.O=C(O)C(F)(F)F.O=C(O)C(F)(F)F,Percent Effect,"30.3 µM, […]",-13.64%
O=C(O)C(F)(F)F.O=C1C[C@H]2[C@@H](CCN2C(=O)Cc2ccccc2)N1Cc1cccnc1,Percent Effect,"30.3 µM, […]",-5.465%
O=C(O)C(F)(F)F.O=C([C@H]1CCCO1)N1CCOC2(CCCN(c3ncccc3F)C2)C1 (some centres not stated),Percent Effect,"30.3 µM, […]",1.881%
Fc1ccc(F)c(CN2CCC(c3n[nH]c4ncccc34)CC2)c1.O=C(O)CC(O)(CC(=O)O)C(=O)O,Percent Effect,"30.3 µM, […]",65.45%
Fc1cccc(CN2CCC(c3n[nH]c4ncccc34)CC2)c1F,Percent Effect,"30.3 µM, […]",18.42%
O=C(O)CC(O)(CC(=O)O)C(=O)O.c1cnc2[nH]nc(C3CCN(Cc4ccsc4)CC3)c2c1,Percent Effect,"30.3 µM, […]",-1.78%
Cc1ccccc1OC1CCN(CC(=O)Nc2c(C)nn(C)c2C)CC1,Percent Effect,"30.3 µM, […]",11.58%
COCCC(=O)N1CC2(CCN(Cc3ccoc3)C2)C1,Percent Effect,"30 µM, 30.03 µM",-24.51%
Fc1ccc(CN2Cc3nccn3CC(CN3CCOCC3)C2)cc1.O=C(O)C(F)(F)F.O=C(O)C(F)(F)F (configuration not stated),Percent Effect,"30 µM, 30.03 µM",39.42%
Cc1cccc(CN2CCOCC3(CCN(C4CCOCC4)C3)C2)c1.O=C(O)C(F)(F)F.O=C(O)C(F)(F)F (configuration not stated),Percent Effect,"30 µM, 30.03 µM",52.28%
Fc1cccc(CN2CCOCC3(CCN(C4CCOCC4)C3)C2)c1.O=C(O)C(F)(F)F.O=C(O)C(F)(F)F (configuration not stated),Percent Effect,"30 µM, 30.03 µM",30.04%
Cc1cccc(CN2Cc3nccn3CC(CN3CCOCC3)C2)c1.O=C(O)C(F)(F)F.O=C(O)C(F)(F)F (configuration not stated),Percent Effect,"30 µM, 30.03 µM",58.02%
Cc1noc(C)c1CN1Cc2nccn2CC(CN2CCOCC2)C1.O=C(O)C(F)(F)F.O=C(O)C(F)(F)F (configuration not stated),Percent Effect,"30 µM, 30.03 µM",27.27%
O=C(O)C(F)(F)F.O=C(O)C(F)(F)F.c1ccc(CN2CCOCC3(CCN(C4CCOCC4)C3)C2)cc1 (configuration not stated),Percent Effect,"30.3 µM, […]",-34.62%
CCC(C(=O)Nc1ccc2c(C)n[nH]c2c1)N1CCCC1=O (configuration not stated),Percent Effect,"30 µM, 30.03 µM",6.301%
CCN1N=C(C(=O)N2CCCC(c3nc(C)cs3)C2)CCC1=O (configuration not stated),Percent Effect,"30.3 µM, […]",-15.61%
same,Percent Effect,"10 mM, 10 mM as filed; unlikely as a test dose",-12.74%
O=C(C1CCOC1)N1CCN(CCn2cccn2)c2ncccc2C1.O=C(O)C(F)(F)F (configuration not stated),Percent Effect,"30.3 µM, […]",-86.89%
O=C(O)C(F)(F)F.O=C(O)C(F)(F)F.O=C(O)C(F)(F)F.c1ccc(CO[C@H]2CO[C@@]3(CCCN(Cc4cccnc4)C3)C2)nc1,Percent Effect,"30 µM, 30.03 µM",-28.27%
CN1CCN(C(=O)c2cc3sccc3n2Cc2ccccc2)CC1,Percent Effect,"30.3 µM, […]",20.51%
CN1CCN(C(=O)c2cc3sccc3n2Cc2ccccc2Cl)CC1,Percent Effect,"30.3 µM, […]",25.89%
CN1CCN(C(=O)c2cc3sccc3n2Cc2ccc(Cl)cc2)CC1,Percent Effect,"30.3 µM, […]",99.49%
CC1CCCN(Cc2c(C3CC3)n(CC(=O)N(C)C)c3ncccc23)C1.Cl (configuration not stated),Percent Effect,"30.3 µM, […]",-32.63%
N#CCCN(CC1CCCO1)C(=O)c1ccsc1 (configuration not stated),Percent Effect,"30.3 µM, […]",16.66%
same,Percent Effect,"10 mM, 10 mM as filed; unlikely as a test dose",-43.52%
O=C(CN(CC(O)c1ccc(F)cc1)C1CC1)NCc1cccs1 (configuration not stated),Percent Effect,"30 µM, 30.03 µM",-22.68%
COc1ccc(F)cc1CN1CCCC1Cn1nc(C)nc1C (configuration not stated),Percent Effect,10 µM,-21.11%
Cc1cnn(CC2CCCN2Cc2nc(C)c3ccccc3n2)c1 (configuration not stated),Percent Effect,"30.3 µM, […]",99.14%
same,Percent Effect,"10 mM, 10 mM as filed; unlikely as a test dose",-68.59%
Cc1nc(CN2CCCC2Cn2cccn2)nc2ccccc12 (configuration not stated),Percent Effect,"30 µM, 30.03 µM",-97.44%
Cc1nc(C)n(CC2CCCN2Cc2nc(N)c3ccccc3n2)n1 (configuration not stated),Percent Effect,"30 µM, 30.03 µM",-26.66%
Cc1nc(C)n(CC2CCCN2Cc2nc3ccccc3nc2C)n1 (configuration not stated),Percent Effect,"30 µM, 30.03 µM",-3.332%
COc1ccc(C)cc1CN1CCCC1c1noc(C2CC2)n1 (configuration not stated),Percent Effect,"30 µM, 30.03 µM",105.3%
COc1ccc(C)cc1CN1CCCC1Cn1nc(C)nc1C (configuration not stated),Percent Effect,"30 µM, 30.03 µM",103.3%
Cc1cnn(CC2CCCCN2Cc2nc(C)c3ccccc3n2)c1 (configuration not stated),Percent Effect,"30.3 µM, […]",-8.505%
same,Percent Effect,"10 mM, 10 mM as filed; unlikely as a test dose",-58.92%
COc1ccc(CN2CCCC2Cn2nc(C)nc2C)cc1F (configuration not stated),Percent Effect,"30 µM, 30.03 µM",13.69%
Cc1nc(C)n(CC2CCCN2Cc2nc(C)c3ccccc3n2)n1 (configuration not stated),Percent Effect,10 µM,-1.729%
same,Percent Effect,"30.3 µM, […]",68.42%
COc1c(C)cnc(CN2CCCC2c2noc(C3CC3)n2)c1C (configuration not stated),Percent Effect,"30 µM, 30.03 µM",-15.93%
Cc1cc(CN2CCCC2c2noc(C3CC3)n2)c2ccccc2n1 (configuration not stated),Percent Effect,"30 µM, 30.03 µM",8.829%
CC(C)CC(=O)N1CCC2(CC1)COCCN2Cc1ccc(F)cc1.O=C(O)C(F)(F)F,Percent Effect,"30 µM, 30.03 µM",17.24%
COc1ccc(C[C@H]2CNCC[C@@H]2OC)cc1.O=C(O)C(F)(F)F,Percent Effect,"30.3 µM, […]",-9.891%
C[C@@H]1CN(S(C)(=O)=O)C[C@]12CCN(Cc1cccnc1)C2=O.O=C(O)C(F)(F)F,Percent Effect,"30.3 µM, […]",-31.63%
Cc1cc(Cl)c(C)c(S(=O)(=O)N2CCN(Cc3ccncc3)CC2)c1Cl,Percent Effect,"30 µM, 30.03 µM",-52.63%
CNC(=O)[C@@H]1CN(C(=O)C2CCC2)C[C@H]1c1ccnc(N2CCCC2)n1.Cl,Percent Effect,"30.3 µM, […]",8.722%
Cn1cc(CCC(=O)N2C[C@@H]3CC[C@H](C2)N(Cc2ccccn2)C3)cn1,Percent Effect,"30.3 µM, […]",7.516%
CC(C)c1cc(NC(=O)CN2CCCC2c2noc(C(C)C)n2)on1 (configuration not stated),Percent Effect,10 µM,-43.85%
same,Percent Effect,"30.3 µM, […]",0.3759%
CN(C(=O)NCc1ccncc1)C1CCCN(c2ccccc2)C1=O (configuration not stated),Percent Effect,10 µM,-27.33%
COCCN1CCC2(CC1)CC(c1cccnc1)CO2.O=C(O)C(F)(F)F (configuration not stated),Percent Effect,"30.3 µM, […]",-48.93%
Cc1c(C)n2c(SCC(=O)N3CCCCC3)nnc2[nH]c1=O,Percent Effect,"30.3 µM, […]",-16.73%
Cl.O=C1CC2(CCCNC2)C(=O)N1Cc1cccc(Cl)c1 (configuration not stated),Percent Effect,"30.3 µM, […]",2.467%
CCC(C)NC(=O)Cn1c(Nc2cc(C)cc(C)c2)nc(C)cc1=O (configuration not stated),Percent Effect,"30 µM, 30.03 µM",-43.03%
Cc1ccc(NCc2cncc3c2CCN(Cc2ccccn2)C3)nn1.Cl.Cl,Percent Effect,"30.3 µM, […]",-48.05%
O=C(O)C(F)(F)F.O=C([C@H]1CC[C@@H]2[C@@H](CCN2Cc2nccs2)O1)N1CCOCC1,Percent Effect,"30.3 µM, […]",-77.67%
NC[C@H]1CC[C@H](C(NC(=O)C2CC2)c2ccccn2)CC1 (some centres not stated),Percent Effect,"30.3 µM, […]",-27.22%
C/C(=C\c1ccccc1)CN1CCCC(c2nnc3n2CCNCC3)C1.Cl (configuration not stated),Percent Effect,"30.3 µM, […]",-29.45%
O=C(O)C(F)(F)F.O=C(O)C(F)(F)F.O=C1CC(c2ccncc2)C2(CCN(Cc3ccc(F)cc3)CC2)N1 (configuration not stated),Percent Effect,"30 µM, 30.03 µM",27.71%
Cc1ccc(CN2CCC[C@]3(C(=O)O)CN(CC4CC4)C[C@@H]3C2)s1.O=C(O)C(F)(F)F.O=C(O)C(F)(F)F,Percent Effect,"30.3 µM, […]",-73.23%
CCCn1c(C)c(CC(=O)NCCC(N)=O)c2c1CC(C)(C)CC2=O,Percent Effect,"30 µM, 30.03 µM",-41.08%
Cc1nc(NC(=O)c2ccc(-n3ncc(C#N)c3N)cc2)sc1C,Percent Effect,10 µM,-25.11%
Nc1nc(CN2CCCC2Cn2cncn2)nc2ccccc12 (configuration not stated),Percent Effect,10 µM,-61.59%
Cc1cnn(CC2CCCN2Cc2nc(N)c3ccccc3n2)c1 (configuration not stated),Percent Effect,"30.3 µM, […]",51.47%
same,Percent Effect,"10 mM, 10 mM as filed; unlikely as a test dose",-16.65%
Cc1cnn(CC2CCCCN2Cc2nc(N)c3ccccc3n2)c1 (configuration not stated),Percent Effect,"30 µM, 30.03 µM",14.94%
COCCN1CCn2cc(CNC(=O)c3cnn(C)c3)nc2C1.O=C(O)C(F)(F)F,Percent Effect,"30 µM, 30.03 µM",-33.8%
CC(C)CN1C[C@H]2C[C@H](C(=O)NC3CCC3)[C@@H](C1)O2.O=C(O)C(F)(F)F,Percent Effect,"30.3 µM, […]",-44.07%
Cc1ccc(-c2cccc(N3CCC(NC4CCOCC4)CC3)c2)cc1,Percent Effect,"30 µM, 30.03 µM",8.614%
Clc1cccc(-c2cccc(N3CCC(NC4CCOCC4)CC3)c2)c1,Percent Effect,"30 µM, 30.03 µM",100.7%
COc1cccc(-c2cccc(N3CCC(N[C@@H]4CCOC4)CC3)c2)c1,Percent Effect,"30 µM, 30.03 µM",9.147%
COC(=O)c1ccc(CNCc2ccn(C)n2)cc1,Percent Effect,"30.3 µM, […]",-7.529%
O=C(O)C(F)(F)F.O=C(O)C(F)(F)F.O=C1CCC2(CCN(Cc3ccc(F)cc3)CC2)N1CCN1CCCC1,Percent Effect,"30.3 µM, […]",-27.18%
Cc1nccc(-c2cccc(NCC(=O)N3CCCC(C)C3)c2)n1 (configuration not stated),Percent Effect,"30.3 µM, […]",89.85%
Cc1nccc(-c2cccc(NCC(=O)N3CCNC(=O)C3)c2)n1,Percent Effect,"30.3 µM, […]",13.04%
Cc1nccc(-c2cccc(NCC(=O)N3CCOCC3)c2)n1,Percent Effect,"30.3 µM, […]",18.69%
Cc1nccc(-c2cccc(NCC(=O)N3CCCCCCC3)c2)n1,Percent Effect,"30 µM, 30.03 µM",-43.47%
Cc1nccc(-c2cccc(NCC(=O)N3CCOC(C)C3)c2)n1 (configuration not stated),Percent Effect,"30.3 µM, […]",18.9%
Cc1nccc(-c2cccc(NCC(=O)N3CCc4sccc4C3)c2)n1,Percent Effect,"30 µM, 30.03 µM",51.17%
